Measurements taken from PubChem BioAssay.
The source made the active and inactive calls.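 How the source made its calls, unless noted: active means compounds killing one labelled cell type while sparing the other, by normalised counts and ratio limits, not self-fluorescent; inactive means the rest.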

Columns and labels:
[1] = biological target: 6-phosphogluconate dehydrogenase, decarboxylating (Homo sapiens) (UniProt P52209); assay: inhibition of human phosphogluconate dehydrogenase – biochemical, recombinant enzyme, NADPH absorbance, primary screen (AID 1159550;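 active means at least 20% inhibition of 6-phosphogluconate dehydrogenase activity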); conditions: recombinant 6PGD, NADPH absorbance 341 nm; at 10 µM; stronger effect = higher value
[2] = EMT-state selective cytotoxicity in co-culture – imaging, PC-3E GFP, TEM4-18 mCherry, primary screen (AID 1345086); conditions: PC-3E GFP / TEM4-18 mCherry co-culture, imaging cell counts, at 1 µM; for red/green cell ratio (normalised): actives lie on both sides, counts scaled to control wells, 1 = unselective;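 on all read-outs here: cells exposed to compound for 72 h before imaging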;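 on red/green cell ratio (normalised): normalised mesenchymal count divided by normalised epithelial count so high means epithelial killing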
[3] = measured here: epithelial PC-3E GFP cell survival
[4] = measured here: mesenchymal TEM4-18 mCherry cell survival

6-phosphogluconate dehydrogenase, decarboxylating (Homo sapiens), sequence (P52209 whole entry, looked up): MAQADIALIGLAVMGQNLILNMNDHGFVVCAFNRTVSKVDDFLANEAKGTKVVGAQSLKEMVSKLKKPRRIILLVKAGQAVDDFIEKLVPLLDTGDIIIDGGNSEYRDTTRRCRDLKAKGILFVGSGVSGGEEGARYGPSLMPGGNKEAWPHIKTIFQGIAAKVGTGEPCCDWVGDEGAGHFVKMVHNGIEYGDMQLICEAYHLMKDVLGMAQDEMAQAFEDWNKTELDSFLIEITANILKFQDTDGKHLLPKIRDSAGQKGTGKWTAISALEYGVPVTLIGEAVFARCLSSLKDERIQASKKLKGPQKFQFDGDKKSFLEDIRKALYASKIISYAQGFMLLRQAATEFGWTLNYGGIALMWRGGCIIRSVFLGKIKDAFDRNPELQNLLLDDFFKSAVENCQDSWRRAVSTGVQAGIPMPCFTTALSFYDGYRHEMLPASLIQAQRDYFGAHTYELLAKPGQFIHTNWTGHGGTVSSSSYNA

Structure (SMILES)	inhibition [1]	red/green cell ratio (normalised) [2]	normalised cell number [2, 3]	normalised cell number [2, 4]
CC1CC[C@@]2(OC1)O[C@H]1CC3C4CC[C@@H]5C[C@@H](O)CC[C@]5(C)C4CC[C@]3(C)[C@H]1[C@@H]2C (stereo partly specified)	-2.11% (inactive)	1.16 (inactive)	1.03	1.2
CCC/C=C1\OC(=O)C2=C1CCC=C2	3.63% (inactive)	1.13 (inactive)	0.83	0.94
CC1NC(=O)NC1=O (stereo unspecified)	-12% (inactive)	0.85 (inactive)	0.94	0.79
CC[C@H](/C=C/C(C)C1CCC2C3CCC4=CC(=O)CC[C@]4(C)C3CC[C@]12C)C(C)C (stereo partly specified)	11.4% (inactive)	0.98 (inactive)	0.99	0.97
COC(=O)c1cc(=O)c(O)c2c(O)c(O)ccc2c1	-4.56% (inactive)	0.88 (inactive)	1.21	1.06
CC(C)=CCCC1(C)C=Cc2c(O)c3c(c(CC=C(C)C)c2O1)OC12C(=CCCC1C(C)(C)O[C@@]2(C/C=C(\C)C(=O)O)C(=O)O)C3=O (stereo partly specified)	0.371% (inactive)	0.93 (inactive)	1.16	1.08
O=C(O[C@@H]1Cc2c(O)cc(O)cc2O[C@@H]1c1cc(O)c(O)c(O)c1-c1c([C@H]2Oc3cc(O)cc(O)c3C[C@H]2OC(=O)c2cc(O)c(O)c(O)c2)cc(O)c(O)c1O)c1cc(O)c(O)c(O)c1	-4.6% (inactive)	1.06 (inactive)	0.89	0.94
COc1ccc(-c2cc(=O)c3c(O)cc(O)c(-c4cc(-c5cc(=O)c6c(O)cc(O)cc6o5)ccc4OC)c3o2)cc1	10.8% (inactive)	0.98 (inactive)	0.79	0.78
COc1cccc2c1CCC1CC(=O)CC[C@]21C (stereo partly specified)	-1.22% (inactive)	0.76 (inactive)	1	0.76
